SMILES strings stand for the structures. About 3,800 (1.1%) of roughly 360,000 compounds were called active. The sample as a whole holds a higher share of actives than the screen did. A number with no mark means an inactive call.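 Rule for the calls: active = compounds causing at least 50% loss of cell viability in the single-dose screen, relative to plate controls; inactive = the rest.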

A short description of this assay: TRAIL-exposed caspase-8 expressing cell killing – NB7+C8 cells, ATPlite luminescence, TRAIL sensitizer project, primary screen (AID 624354). Conditions: at 10 µM, stronger effect = higher value. For orientation: Cellular ATP, detected with luciferase, serves as a proxy for viable cell number.
`O=[N+]([O-])c1cccc(C=NN=Cc2ccccc2O)c1`: the inhibition (viability loss, TRAIL sensitization) is 11%.

In the case of `CCN(CC)CCN(C)C(c1ccnc2ccccc12)c1nnnn1-c1ccc2c(c1)OCCO2` (stereo unspecified), the inhibition (viability loss, TRAIL sensitization) is -12.3%.

In the case of `CC1CCc2c(sc3c2C2=NS(=O)(=O)CCN2C=N3)C1` (stereo unspecified), the inhibition (viability loss, TRAIL sensitization) was -12.9%.

For `CCCNC(=O)c1cc(C2CCCCN2C(=O)OC)on1` (stereo unspecified), the inhibition (viability loss, TRAIL sensitization) was -21.1%.

`Cc1ccc(S(=O)(=O)N(C)CC(=O)N2CCc3ccccc32)cc1`: the inhibition (viability loss, TRAIL sensitization) is -3.97%.

On to `CN(C)S(=O)(=O)c1ccc(N2CCCC2=O)c([N+](=O)[O-])c1`, for which the inhibition (viability loss, TRAIL sensitization) is 4.63%.

On to `CC[C@H]1CN2CCc3cc(OC)c(OC)cc3[C@@H]2C[C@@H]1C[C@H]1NCCc2cc(OC)c(OC)cc21`, for which the inhibition (viability loss, TRAIL sensitization) is 53.7% (active).

For `Cc1cc([N+](=O)[O-])ccc1NCc1cccc([N+](=O)[O-])c1`, the inhibition (viability loss, TRAIL sensitization) was 0.71%.

Regarding `C=CCN(c1ccc(C(=O)Nc2cc(C)cc(C)c2)cc1)S(C)(=O)=O`, the inhibition (viability loss, TRAIL sensitization) was -8.04%.

For `CCCn1nc(Oc2nc(NC(C)C)nc(N(C)C)n2)ccc1=O`, the inhibition (viability loss, TRAIL sensitization) was -7.89%.

As to `O=C(OC12CC3CC(CC(C3)C1)C2)c1ccc(NCc2cc(O)ccc2O)cc1`, the inhibition (viability loss, TRAIL sensitization) was 86.4% (active).

On to `O=C(COc1cccc(F)c1)Oc1ccc(C(=O)c2ccccc2)cc1`, for which the inhibition (viability loss, TRAIL sensitization) was 7.92%.

For the compound `COc1ccc2nc(Nc3nc(-c4cc5ccccc5oc4=O)cs3)sc2c1`, the inhibition (viability loss, TRAIL sensitization) is 69.2% (active).

With `CCOc1ccc(Br)cc1S(=O)(=O)Nc1ccc(C(=O)OC(C)C(=O)N(C)c2ccccc2)cc1` (stereo unspecified), the inhibition (viability loss, TRAIL sensitization) was 9.56%.

Take `CCc1c(C)c2ccc(OC3CCCCC3=O)cc2oc1=O` (stereo unspecified): the inhibition (viability loss, TRAIL sensitization) was -0.131%.

On to `O=C(c1ccc(F)cc1)N1CCC(n2nnc3ccccc32)CC1`, for which the inhibition (viability loss, TRAIL sensitization) is -1.41%.

Take `Cc1nc(N2CCCC2C(=O)O)c2oc3ccccc3c2n1` (stereo unspecified): the inhibition (viability loss, TRAIL sensitization) is -12.2%.

On to `Cc1ccc(N2CCN(c3ccc(C)cc3)C2c2ccccn2)cc1`, for which the inhibition (viability loss, TRAIL sensitization) is -11.7%.

Consider `OCCCNC(c1ccccc1)c1ccc(O)cc1` (stereo unspecified), for which the inhibition (viability loss, TRAIL sensitization) was 20.3%.

Turning to `COc1ccc2c(c1)cc1n2CCN=C1NN`, the inhibition (viability loss, TRAIL sensitization) was 6.58%.

Turning to `Cn1c(=NC(=O)c2cnccn2)sc2ccccc21`, the inhibition (viability loss, TRAIL sensitization) is 61.8% (active).

In the case of `O=C(COc1ccc2c(C(F)(F)F)cc(=O)oc2c1)Nc1ccc2c(c1)OCCO2`, the inhibition (viability loss, TRAIL sensitization) is -2.58%.

As for `COc1cc(/C=N/N=C(\N)c2nonc2N)cc(OC)c1OC`, the inhibition (viability loss, TRAIL sensitization) is 36.5%.

Turning to `O=C(NCCO)C(=O)NCC(c1ccc2c(c1)OCO2)N1CCN(c2ccc(F)cc2)CC1` (stereo unspecified), the inhibition (viability loss, TRAIL sensitization) was -13%.

For the compound `Cc1cccc(NS(=O)(=O)c2ccc(C)c(C(=O)NCc3cccnc3)c2)c1`, the inhibition (viability loss, TRAIL sensitization) is -5.47%.

For the compound `CCOC(=O)c1c(Cc2ccc(Cl)cc2)c[nH]c1C`, the inhibition (viability loss, TRAIL sensitization) was -5.16%.

In the case of `Cc1nnc(SC(C(=O)Nc2cc(Cl)cc(Cl)c2)c2ccccc2)[nH]c1=O` (stereo unspecified), the inhibition (viability loss, TRAIL sensitization) is -3.74%.

Regarding `Cn1c(-c2ccc(C(=O)c3ccccc3)s2)nc2ccccc21`, the inhibition (viability loss, TRAIL sensitization) is 66.6% (active).

On to `CC1CCN(C(=O)C2CCN(S(=O)(=O)N3CCC4(CC3)OCCO4)CC2)CC1`, for which the inhibition (viability loss, TRAIL sensitization) is -3.06%.

With `Clc1ccc(-c2cc(-c3ccccn3)on2)c(Cl)c1`, the inhibition (viability loss, TRAIL sensitization) is 87.7% (active).

For the compound `Cn1c(SCC(=O)Nc2ccc(Br)cc2F)nnc1-c1ccco1`, the inhibition (viability loss, TRAIL sensitization) was -0.204%.

Turning to `COc1ccc(NS(=O)(=O)c2ccc(C)c(C(=O)N(C)Cc3ccc(OC)cc3OC)c2)cc1`, the inhibition (viability loss, TRAIL sensitization) was 17.8%.

For `COc1cccc(CNC(=O)C2CCCN(S(=O)(=O)N3CC(C)CC(C)C3)C2)c1` (stereo unspecified), the inhibition (viability loss, TRAIL sensitization) was -1.49%.

In the case of `CCOc1ccc(C(C)=O)cc1CSc1nnc(-c2ccncc2)n1CCOC`, the inhibition (viability loss, TRAIL sensitization) was -21.1%.

With `O=C(NNC(=O)c1ccccc1O)c1ccccc1O`, the inhibition (viability loss, TRAIL sensitization) is 59.8% (active).

Take `COc1cccc(C(=O)NNC(=O)/C=C/c2ccccc2)c1`: the inhibition (viability loss, TRAIL sensitization) was -32%.

In the case of `CCOc1ccc2nc(N3CCCN(C(=O)Nc4ccccc4C)CC3)c(C#N)cc2c1`, the inhibition (viability loss, TRAIL sensitization) is 4.35%.

On to `COc1ccc(CCNCC(O)Cn2ccc3ccccc32)cc1OC` (stereo unspecified), for which the inhibition (viability loss, TRAIL sensitization) is -3.08%.

`COc1ccc(NC(=O)CN2C(=O)COc3ccc(S(=O)(=O)N4CCOCC4)cc32)cc1`: the inhibition (viability loss, TRAIL sensitization) was 4.01%.

Take `Cc1cc(/C=C2/C(=N)N3C(=NC2=O)SN=C3S(C)(=O)=O)c(C)n1-c1ccccc1`: the inhibition (viability loss, TRAIL sensitization) was 72.2% (active).

Consider `C/C(=N\NC(=O)c1cc(-c2ccc(O)cc2)nc2ccccc12)c1cccnc1`, for which the inhibition (viability loss, TRAIL sensitization) was 3.5%.

For the compound `Cc1cccc(NC(=O)/C=C/c2ccc3c(c2)OCO3)n1`, the inhibition (viability loss, TRAIL sensitization) is 79.8% (active).

In the case of `O=[N+]([O-])c1ccc(N=NNc2ccc([N+](=O)[O-])cc2)cc1`, the inhibition (viability loss, TRAIL sensitization) was 13.8%.

Consider `COc1ccc(/C=C/c2noc(-c3ccccc3OC(C)=O)n2)cc1`, for which the inhibition (viability loss, TRAIL sensitization) was 12.1%.

With `O=C(CSC(=S)N1CCCCC1)c1c(F)cccc1F`, the inhibition (viability loss, TRAIL sensitization) is 3.44%.

As for `O=C(Nc1nnc(-c2ccc(F)cc2)s1)c1c(F)cccc1Cl`, the inhibition (viability loss, TRAIL sensitization) was 1.33%.

Regarding `O=c1c(-c2ccccc2Cl)c[nH]n1-c1ccccc1`, the inhibition (viability loss, TRAIL sensitization) is 1.07%.

In the case of `CN(C)CCNC(=O)c1ccc(Cl)c2cc3ccccc3nc12`, the inhibition (viability loss, TRAIL sensitization) was 56% (active).

`CCOC(=O)C1=C(c2ccccc2)N=C2SCC(=O)N2C1c1ccc(O)c(OC)c1` (stereo unspecified): the inhibition (viability loss, TRAIL sensitization) was -13.7%.

Consider `CCc1ccc(-n2c(=S)sc3c(=O)n(-c4ccccc4OC)c(=S)[nH]c32)cc1`, for which the inhibition (viability loss, TRAIL sensitization) was -3.67%.

With `COC(=O)c1ccccc1N=Nc1c(C)[nH][nH]c1=O`, the inhibition (viability loss, TRAIL sensitization) was -4%.

The values are drawn from PubChem BioAssay AID624354 (Sanford-Burnham Center for Chemical Genomics, 2012).
